Reference: PubChem BioAssay AID1224921 (Broad Institute, 2016)
Among all 1,400 compounds or so, about 350 (25%) were called active. About 2% were inconclusive and are not listed. The rule behind the calls is not given here. Not all results are given here. Entries with a potency or affinity are not part of this list.

Assay: inhibitors of Clostridioides difficile proliferation – 4-point retest, confirmation (AID 1224921);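 note: plate controls were DMSO wells for no effect and levofloxacin 16 µg/mL wells for full effect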
Conditions: Clostridioides difficile clinical isolate growth, OD600, 24 h, hits give low values; at 30 µM unless noted

Max activity, inactive:
COc1ccc(NC(=O)N[C@H]2C=C[C@@H](CC(=O)NC3CCCCC3)O[C@H]2CO)cc1 -14.6% [at 1.95 µM], COc1ccc(CN(C)C[C@H]2OCCCC[C@@H](C)Oc3ccc(NC(=O)Nc4ccc(F)cc4)cc3C(=O)N([C@@H](C)CO)C[C@@H]2C)cc1 19.8% [at 8 µM], COCC#Cc1ccc2c(c1)O[C@H](CN(C)C)[C@@H](C)CN([C@H](C)CO)S2(=O)=O 7.09%, CO[C@H]1CN(C)C(=O)c2cc(NC(=O)c3ccccc3)ccc2OC[C@@H](C)N(C)C[C@@H]1C -8.25% [at 8 µM], C[C@@H]1CN([C@@H](C)CO)C(=O)c2c(c3ccccc3n2C)-c2ccccc2CO[C@@H]1CN(C)S(=O)(=O)c1cccc(F)c1 6.96% [at 8 µM], C[C@H](CO)N1C[C@H](C)[C@H](CN(C)C(=O)[C@H](C)c2ccccc2)OCc2ccccc2-c2ccccc2C1=O 12.5% [at 1.95 µM], C[C@@H]1CN([C@H](C)CO)C(=O)c2cccc(NC(=O)Nc3ccc(C(F)(F)F)cc3)c2O[C@H]1CN(C)C(=O)Nc1ccccc1 25.7% [at 8 µM], C[C@H](CO)N1C[C@H](C)[C@@H](CN(C)C(=O)Nc2ccccc2)Oc2c(NC(=O)Nc3ccc(C(F)(F)F)cc3)cccc2C1=O 46.6% [at 8 µM], C[C@@H]1CN([C@H](C)CO)C(=O)c2cccc(NC(=O)Nc3ccc(C(F)(F)F)cc3)c2O[C@@H]1CN(C)C(=O)Nc1cccc2ccccc12 40.5% [at 1.95 µM], C[C@@H]1CN([C@@H](C)CO)C(=O)c2cccc(NC(=O)Nc3ccc(C(F)(F)F)cc3)c2O[C@H]1CN(C)C(=O)Nc1cccc2ccccc12 30.6% [at 1.95 µM], C[C@@H]1CN([C@@H](C)CO)C(=O)c2cccc(NC(=O)Nc3ccc(C(F)(F)F)cc3)c2O[C@H]1CN(C)C(=O)Nc1ccccc1 29.3%, C[C@H]1CN([C@@H](C)CO)S(=O)(=O)c2ccc(-c3ccccc3F)cc2O[C@@H]1CN(C)Cc1ccncc1 27%, C[C@H](CO)N1C[C@H](C)[C@@H](CN(C)C(=O)C2CCCCC2)Oc2ncc(-c3ccccc3F)cc2C1=O -11.4% [at 8 µM], C[C@H]1CN([C@@H](C)CO)C(=O)Cc2cc(NS(C)(=O)=O)ccc2O[C@H]1CN(C)Cc1ccccc1 10.4%, COc1ccccc1C(=O)Nc1ccc2c(c1)OC[C@@H](C)N(CC1CC1)C[C@@H](C)[C@H](OC)CN(C)C2=O 19.1%, CO[C@@H]1CN(C)C(=O)c2ccc(NC(=O)c3nc4ccccc4s3)cc2OC[C@@H](C)N(Cc2ccncc2)C[C@H]1C 30.6%, CCCC#Cc1ccc2c(c1)O[C@H](CN(C)Cc1ccncc1)[C@H](C)CN([C@H](C)CO)S2(=O)=O 6.31%, C[C@@H]1CN([C@H](C)CO)C(=O)c2cccc(NC(=O)Nc3ccc4c(c3)OCO4)c2O[C@H]1CN(C)S(=O)(=O)c1ccc(Cl)cc1 -12.1% [at 8 µM], CC(C)CC#Cc1ccc2c(c1)O[C@@H](CN(C)Cc1cccnc1)[C@H](C)CN([C@@H](C)CO)S2(=O)=O 42%, COc1ccccc1C#Cc1ccc2c(c1)O[C@H](CN(C)Cc1ccncc1)[C@@H](C)CN([C@@H](C)CO)S2(=O)=O 48.6%, CCCNC(=O)N(C)C[C@@H]1Oc2cc(C#Cc3ccccn3)ccc2S(=O)(=O)N([C@@H](C)CO)C[C@H]1C 9.97%, CO[C@H]1O[C@H](CO)[C@@H](OC(=O)Nc2ccc3c(c2)OCO3)[C@H](OC(=O)Nc2ccccc2)[C@H]1OC(=O)Nc1ccccc1 10.7%, CCC(=O)N[C@H]1C=C[C@@H](CC(=O)OC)O[C@@H]1CO -10.5%, CN1C(=O)c2cc(NC(=O)Cc3ccccc3)ccc2OC[C@H]2O[C@@H](CC(=O)NCC3CC3)CC[C@H]21 -7.83%, O=C(C[C@@H]1C[C@@H]2c3cc(NC(=O)Nc4ccc(C(F)(F)F)cc4)ccc3O[C@@H]2[C@H](CO)O1)NCc1ccc(Cl)cc1 27.7%, CCC(=O)Nc1ccc2c(c1)OC[C@H](C)N(CC1CCCCC1)C[C@@H](C)[C@@H](OC)CN(C)C2=O 8.81%, CCCN1[C@@H]2c3ccc(-c4ccc(F)cc4)c(=O)n3C[C@@H]2[C@@H](CO)[C@@H]1C(=O)N[C@@H](C)c1ccccc1 -8.45%, COc1ccccc1-c1ccc2c(c1)O[C@@H](CN(C)C(=O)c1ccccc1)[C@@H](C)CN([C@@H](C)CO)S2(=O)=O 29.9%, COCC(=O)Nc1ccc2c(c1)OC[C@H](C)N(Cc1ccccc1)C[C@@H](C)[C@@H](OC)CN(C)C2=O 5.39%, CCCC(=O)Nc1ccc2c(c1)C(=O)N(C)C[C@H](OC)[C@@H](C)CN(S(=O)(=O)c1cn(C)cn1)[C@@H](C)CO2 -11.7%, C[C@H]1CCCCO[C@@H](CN(C)Cc2ccc(C(=O)O)cc2)[C@@H](C)CN([C@@H](C)CO)C(=O)c2cc(NC(=O)Nc3ccc4c(c3)OCO4)ccc2O1 -7.43%, CCC(=O)N(C)C[C@@H]1Oc2cc(C#CCC3CCCC3)ccc2S(=O)(=O)N([C@H](C)CO)C[C@H]1C 29.4%, COc1cc(O)c2c(c1)oc(=O)c1c3cc(O)c(O)cc3oc21 14.5%, CNC(=O)C[C@@H]1CC[C@H]2[C@@H](COc3ccc(NC(=O)c4ccccc4F)cc3C(=O)N2C)O1 -11.2% [at 1.95 µM], CNC(=O)C[C@H]1CC[C@H]2[C@H](COc3ccc(NC(=O)c4ccccc4F)cc3C(=O)N2C)O1 -13.3% [at 1.95 µM], O=C(Nc1ccc2c(c1)OCO2)N[C@@H]1C=C[C@H](CC(=O)N2CCN(c3ccccc3)CC2)O[C@H]1CO 18.2%, CO[C@@H]1CN(C)C(=O)c2ccc(NC(=O)c3ccc(F)cc3)cc2OC[C@H](C)N(C(=O)CN(C)C)C[C@@H]1C -20.6% [at 1.95 µM], CNC[C@H]1Oc2cc(-c3ccccc3F)ccc2S(=O)(=O)N([C@H](C)CO)C[C@H]1C 25.6%, C[C@@H]1CN([C@H](C)CO)C(=O)Cc2cc(NC(=O)C3CC3)ccc2O[C@@H]1CN(C)Cc1ccc(-c2ccccc2)cc1 43.1% [at 35 µM], CC(C)C#Cc1ccc2c(c1)O[C@H](CN(C)Cc1ccncc1)[C@@H](C)CN([C@H](C)CO)S2(=O)=O 51.9%, CO[C@H]1CN(C)C(=O)c2cc(NC(=O)Nc3ccccc3F)ccc2OC[C@@H](C)N(CC2CC2)C[C@@H]1C -19.6% [at 1.95 µM], CO[C@@H]1CN(C)C(=O)c2ccc(NC(C)=O)cc2OC[C@@H](C)N(Cc2cccc(F)c2)C[C@@H]1C 16.8%, CCS(=O)(=O)Nc1ccc2c(c1)C(=O)N(C)C[C@@H](OC)[C@H](C)CN(CC1CCCC1)[C@H](C)CO2 -10.9% [at 1.95 µM], C[C@@H]1CN([C@H](C)CO)S(=O)(=O)c2ccc(C#CCC3CCCC3)cc2O[C@H]1CN(C)C(=O)CC1CC1 15.9%, COc1cccc(NC(=O)N[C@H]2CC[C@H](CC(=O)Nc3ccc(-c4ccccc4)cc3)O[C@H]2CO)c1 32.5%, COc1cccc(-c2ccc3c(c2)O[C@@H](CN(C)Cc2cccnc2)[C@H](C)CN([C@H](C)CO)S3(=O)=O)c1 34.9%, C[C@@H]1CN([C@H](C)CO)C(=O)c2cccc(NC(=O)c3nc4ccccc4s3)c2O[C@H]1CN(C)Cc1ccc2c(c1)OCO2 20.2%, O=C(C[C@H]1C[C@H]2c3cc(NC(=O)C4CCC4)ccc3O[C@H]2[C@H](CO)O1)NCCc1ccccc1 -11.7% [at 1.95 µM], CCC(=O)N1C[C@H](C)[C@H](OC)CN(C)C(=O)c2ccc(NC(=O)Nc3ccc(Cl)cc3)cc2OC[C@H]1C 20%, Cc1ccccc1S(=O)(=O)NCC[C@H]1CC[C@H](NC(=O)Nc2cccc(Cl)c2)[C@H](CO)O1 6.17% [at 35 µM], CCC(=O)N[C@H]1CC[C@H](CC(=O)NCc2ccccc2F)O[C@H]1CO -6.85% [at 0.5 µM], CCC(=O)N[C@@H]1CC[C@H](CC(=O)NCc2ccccc2F)O[C@@H]1CO -16.5% [at 8 µM], CCC(=O)N[C@@H]1CC[C@@H](CC(=O)NCc2ccccc2F)O[C@@H]1CO -13% [at 8 µM], N#C[C@H]1[C@H](c2ccc(C#Cc3ccccc3F)cc2)[C@@H](CO)N1C(=O)C1CCC1 26.9%, C[C@@H]1CN([C@H](C)CO)S(=O)(=O)c2ccc(C#CC3CCCCC3)cc2O[C@@H]1CN(C)Cc1cccnc1 42.2%, CO[C@H]1CN(C)C(=O)c2ccc(NC(=O)c3ccc(F)cc3)cc2OC[C@H](C)N(C(=O)CN(C)C)C[C@@H]1C -12.9%, COc1ccccc1C#Cc1ccc2c(c1)O[C@@H](CN(C)Cc1cccnc1)[C@H](C)CN([C@H](C)CO)S2(=O)=O 35.7%, O=C(C[C@H]1C[C@@H]2c3cc(NC(=O)Nc4ccc(C(F)(F)F)cc4)ccc3O[C@@H]2[C@H](CO)O1)NCc1ccc2c(c1)OCO2 9.19%
